Data on 17 compounds can be found in PubChem BioAssay (NCATS).

The nature of assay [1]: NS1 protein of Zika virus - qHTS assay to identify small molecule inhibitors in human HEK 293 cells (AID 1347053). Also: nearly all actives have a fitted effect of over 55% in size. Put shortly:
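TR-FRET signal from two anti-ZIKV NS1 antibodies quantified NS1 in HEK 293 cells 24 h after MR766 infection at MOI = 0.5; compounds were added 1 h before virus. Uninfected cells and infected cells defined the NS1 normalization range.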

Assay [2] in a line: qHTS of pediatric cancer cell lines to identify multiple opportunities for drug repurposing: Primary screen for TC32 cells (AID 1347089). Also: nearly all actives have a fitted effect of over 60% in size. Put shortly: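 Luminescent CellTiter-Glo read-out of metabolically active TC32 cells after 48 h compound exposure. Primary: MIPE 11-point, 0.78 nM–46 µM; NPC 8-point, 0.59 nM–46 µM. Confirmatory: 11-point dilutions.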
In general terms: Quantitative high-throughput screening tests each substance at several concentrations.

Assay [3] in a line: qHTS of pediatric cancer cell lines to identify multiple opportunities for drug repurposing: Primary screen for DAOY cells (AID 1347090). Also: nearly all actives have a fitted effect of over 55% in size. In outline:
(§1)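 Viability measured as metabolically active cells via CellTiter-Glo luminescence following 48 hours of compound exposure, 11-point dilutions in confirmatory testing. 500-1,000 cells/well plated 5 hours before dosing; controls were DMSO and 2.3 µM bortezomib.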

Assay [4] is described as follows: qHTS of pediatric cancer cell lines to identify multiple opportunities for drug repurposing: Primary screen for SJ-GBM2 cells (AID 1347091). Put shortly:
as §1

Assay [5] can be described thus: qHTS of pediatric cancer cell lines to identify multiple opportunities for drug repurposing: Primary screen for A673 cells (AID 1347092). Also: nearly all actives have a fitted effect of over 45% in size. Put shortly: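 A673 cells (500-1,000 cells/well in growth media) were pre-incubated 5 h at 37 degrees C, then exposed to compounds for 48 h. Viability was read as CellTiter-Glo luminescence; concentration-response curves came directly from the primary screen.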

Assay [6] in a line: qHTS of pediatric cancer cell lines to identify multiple opportunities for drug repurposing: Primary screen for BT-37 cells (AID 1347094). In outline: (§2)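 Plated cells (500-1,000 per well, growth media) were allowed to settle for 5 hours, treated with compound dilutions for 48 hours, then lysed with CellTiter-Glo for 15 min at room temperature before luminescence reading.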
Assay [7] can be described thus: qHTS of pediatric cancer cell lines to identify multiple opportunities for drug repurposing: Primary screen for NB-EBc1 cells (AID 1347095). In outline: as §2
The nature of assay [8]: qHTS of pediatric cancer cell lines to identify multiple opportunities for drug repurposing: Primary screen for SK-N-MC cells (AID 1347093). Put shortly:
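Metabolically active cells were quantified by ATP-dependent luminescence (CellTiter-Glo, 15 min at room temperature) following 48 h treatment. Cells had been plated at 500-1,000 per well and settled for 5 h beforehand.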

SMILES strings stand for the structures. Several values for one entry are separate records, joined by “and”; a condition that tells them apart may be missing. Identical values can stand only once. Inconclusive results are not listed. Activity calls are given as the source filed them. Calls follow the shape of the dose curve; as a rule, active = well fitted curve in the direction sought with a large enough effect; inconclusive = small, poorly fitted or top-dose-only effect, or another doubt; inactive = no such curve, though single readings can be large; an effect the other way counts as inactive or inconclusive.
Potency is read from the fitted curve at half-maximal effect.

Take `O=C(O)c1cccnc1`: the Potency result in assay [1], in assay [2], in assay [3], in assay [4], in assay [5] and in assay [6] was “inactive” each time. The Potency entry in assay [7] was “inactive”.

For the compound `O=C(N[C@H](CO)[C@H](O)c1ccc([N+](=O)[O-])cc1)C(Cl)Cl`, the Potency result in assay [1], in assay [2], in assay [3], in assay [4], in assay [5] and in assay [8] was “inactive” each time. Further, the Potency entry in assay [6] and in assay [7] was “inactive” throughout.

On to `COC(=O)Nc1nc2ccc(Sc3ccccc3)cc2[nH]1`, for which the Potency entry in assay [1] is “inactive”. Further, the Potency in assay [2] was 1.33 µM (active) and 2.62 µM (active); in assay [3] it was 1.06 µM (active); in assay [4], 833 nM (active); in assay [5] it was 1.06 µM (active) and 935 nM (active); in assay [6] it was 1.74 µM (active) and 3.06 µM (active); in assay [7], 469 nM (active).

Take `CC(C)C1CCC(C(=O)N[C@H](Cc2ccccc2)C(=O)O)CC1` (stereo partly drawn): the Potency result in assay [1], in assay [2], in assay [3], in assay [4], in assay [5] and in assay [8] was “inactive” each time. Further, the Potency entry in assay [6] and in assay [7] was “inactive” each time.

Turning to `CC(C)C[C@H](NC(=O)[C@H](CCc1ccccc1)NC(=O)CN1CCOCC1)C(=O)N[C@@H](Cc1ccccc1)C(=O)N[C@@H](CC(C)C)C(=O)[C@@]1(C)CO1`, the Potency is 118 nM (active) in assay [1]; 23.6 nM (active) and 147 nM (active) in assay [2]; 53.1 nM (active) and 93.5 nM (active) in assay [3]; 66.8 nM (active) and 29.6 nM (active) in assay [4]; 10.6 nM (active) and 18.7 nM (active) in assay [5]; 6 nM (active) and 5.9 nM (active) in assay [8]. The Potency was 174 nM (active) and 306 nM (active) in assay [6]; 53.1 nM (active) and 29.6 nM (active) in assay [7].

Turning to `CS(=O)(=O)c1ccc([C@@H](O)[C@@H](CO)NC(=O)C(Cl)Cl)cc1`, the Potency result in assay [1], in assay [2], in assay [3], in assay [4], in assay [5] and in assay [8] was “inactive” each time. The Potency result in assay [6] and in assay [7] was “inactive” each time.

For the compound `COCCCOc1cc(C[C@@H](C[C@H](N)[C@@H](O)C[C@H](C(=O)NCC(C)(C)C(N)=O)C(C)C)C(C)C)ccc1OC`, the Potency result in assay [1], in assay [2], in assay [3], in assay [4], in assay [5] and in assay [8] was “inactive” each time. Moreover, the Potency entry in assay [6] and in assay [7] was “inactive” each time.

For `O=c1oc2c(O)c(O)cc3c(=O)oc4c(O)c(O)cc1c4c23`, the Potency entry in assay [1], in assay [2], in assay [3], in assay [4], in assay [5] and in assay [8] was “inactive” throughout. Also, the Potency result in assay [6] and in assay [7] was “inactive” in each case.

As to `C#CCN[C@@H]1CCc2ccccc21`, the Potency entry in assay [1], in assay [2], in assay [3], in assay [4], in assay [5] and in assay [8] was “inactive” each time. The Potency entry in assay [6] and in assay [7] was “inactive” each time.

For the compound `CC[C@H](NC(C)C)[C@H](O)c1ccc(O)c2[nH]c(=O)ccc12`, the Potency entry in assay [1], in assay [2], in assay [3], in assay [4], in assay [5] and in assay [8] was “inactive” in each case. The Potency entry in assay [6] and in assay [7] was “inactive” each time.

Consider `O=C(O)c1cc(=O)[nH]c(=O)[nH]1`, for which the Potency result in assay [1], in assay [2], in assay [3], in assay [4], in assay [5] and in assay [8] was “inactive” each time. For the same compound, the Potency result in assay [6] and in assay [7] was “inactive” throughout.

As to `CC(C)OC(=O)OCOP(=O)(CO[C@H](C)Cn1cnc2c(N)ncnc21)OCOC(=O)OC(C)C`, the Potency result in assay [1], in assay [2], in assay [3], in assay [5], in assay [6] and in assay [7] was “inactive” throughout. Moreover, the Potency in assay [8] is 11.8 µM (active) and 15 µM (active).

For `CO[C@@]12[C@H](COC(N)=O)C3=C(C(=O)C(C)=C(N)C3=O)N1C[C@@H]1N[C@@H]12`, the Potency entry in assay [1] and in assay [2] was “inactive” each time. Further, the Potency in assay [3] is 9.35 µM (active); in assay [5], 1.33 µM (active) and 1.18 µM (active); in assay [8], 266 nM (active) and 743 nM (active); in assay [6], 347 nM (active) and 1.72 µM (active); in assay [7] it was 335 nM (active) and 9.35 µM (active).

Consider `NC(=O)N1c2ccccc2CC(=O)c2ccccc21`, for which the Potency result in assay [1], in assay [2], in assay [3], in assay [5], in assay [8] and in assay [6] was “inactive” each time. The Potency result in assay [7] is “inactive”.

For `Cc1oc(=O)oc1CN1CCN(c2cc3c(cc2F)c(=O)c(C(=O)O)c2n3C(C)S2)CC1` (stereo not drawn), the Potency entry in assay [1], in assay [2], in assay [3], in assay [4], in assay [5] and in assay [6] was “inactive” throughout. The Potency result in assay [7] is “inactive”.

In the case of `CNC1CCCN(c2c(F)cc3c(=O)c(C(=O)O)cn(C4CC4)c3c2OC)C1` (stereo not drawn), the Potency entry in assay [1], in assay [2], in assay [3], in assay [4], in assay [8] and in assay [6] was “inactive” throughout. In assay [7], the Potency entry was “inactive”.

Consider `O=S(=O)(c1cccc2cnccc12)N1CCCNCC1`, for which the Potency entry in assay [1], in assay [2], in assay [3], in assay [4], in assay [6] and in assay [7] was “inactive” each time. In assay [5], the Potency was 18.7 µM (active).
